# Assay outcomes as filed in PubChem.
# ALDH1A1 block: ALDH1A1 (human) enzyme inhibition. Purified ALDH1A1, NADH fluorescence, propionaldehyde substrate. Potency, µM (titrated, usually from 75.3 µM), inactives show at the highest dose activity, negative = inhibition, hits mostly inhibitors. 220,000 tested, 7.3% active; active means well fitted inhibition curve with a large enough effect, not every such curve was filed as active; inconclusive means small, poorly fitted or top-dose-only effect, or another doubt; inactive means no such curve, though single readings can be large or run the other way;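 further: plate controls were no enzyme wells and a reference inhibitor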
# PLK1 PBD inh: PLK1 (human) polo-box domain binding inhibition. P53350. Plk1 PBD binding of FITC phosphopeptide, fluorescence polarization. Potency, µM, inactives show max response, negative = inhibition, usual class: inhibitors. 360,000 tested, 2.8% active. AID 720504; further: series mostly up to about 57 µM; nearly all actives have a fitted effect of over 65% in size
# Target sequence (P53350 whole entry, looked up, the tested form may be a part): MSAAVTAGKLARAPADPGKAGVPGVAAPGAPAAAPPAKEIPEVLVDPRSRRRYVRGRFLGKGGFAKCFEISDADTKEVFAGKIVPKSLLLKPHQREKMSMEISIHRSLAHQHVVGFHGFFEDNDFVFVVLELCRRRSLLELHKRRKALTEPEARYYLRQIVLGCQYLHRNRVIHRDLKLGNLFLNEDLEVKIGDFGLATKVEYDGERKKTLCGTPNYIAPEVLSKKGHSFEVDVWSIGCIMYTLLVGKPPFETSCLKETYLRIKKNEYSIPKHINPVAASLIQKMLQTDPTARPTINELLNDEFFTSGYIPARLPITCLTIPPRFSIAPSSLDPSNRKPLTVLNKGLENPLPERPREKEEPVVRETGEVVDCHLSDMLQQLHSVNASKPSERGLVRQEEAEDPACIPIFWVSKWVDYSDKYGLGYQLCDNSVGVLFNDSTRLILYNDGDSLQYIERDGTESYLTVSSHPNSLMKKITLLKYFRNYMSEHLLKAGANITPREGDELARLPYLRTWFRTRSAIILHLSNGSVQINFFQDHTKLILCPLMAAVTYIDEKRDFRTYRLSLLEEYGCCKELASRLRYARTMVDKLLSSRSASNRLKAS
# VP16 counter: Gal4-VP16 reporter inhibition counter-screen | AID 2546 | Potency, µM (doses to about 53.6 µM), for the others: at the highest dose activity, negative = inhibition, most hits filed as inhibitors | 310,000 tested, 3.5% active | Drosophila S2 Gal4-VP16 UAS-luciferase, luminescence, 20 h;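 further: Gal4-VP16 expression switched on by copper sulfate through the metallothionein promoter; nearly all actives have a fitted effect of over 50% in size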
# Sfp inh: blocks B. subtilis Sfp PPTase activity; Q9F4F7; Biochemical Sfp PPTase activity, qHTS; Potency, µM, without a hit: largest response in the series, negative = inhibition, most hits filed as inhibitors; 310,000 tested, 3.5% active;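 further: the enzyme is Sfp with the accession as filed and its product quenches rhodamine fluorescence; 0% = enzyme reaction without inhibitor and -100% = no enzyme wells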
#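 With Hepes-Na pH 7.6 buffer containing 10 mM MgCl2, Sfp (15 nM) modified BHQ-2-YbbR (12.5 uM) using rhodamine-CoA (5 uM). Two reads 30 minutes apart at 525/598 nm yielded each well's rate.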
# RORgamma inh: blocks mouse ROR gamma transcriptional activity; Potency, µM (doses to about 53.6 µM), inactives show at the top dose activity change, negative = inhibition, most hits filed as inhibitors; P51450; Drosophila S2 Gal4-RORgamma UAS-luciferase reporter, 20 h; 310,000 tested, 5.4% active; AID 2551; further: nearly all actives have a fitted effect of over 60% in size
#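 Using a luciferase readout, inhibitors were identified by reduced reporter activity in Drosophila cells coexpressing a copper-inducible Gal4–ROR gamma fusion and UAS-driven Photinus luciferase, incubated 20 hr after 700 uM copper sulfate.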
# The depositor's hits bear a star; u = inconclusive; x = not tested or not shown; [ ] = remark or other dose. Sampled rows, rich in hits. Any-hit rate of the full collection: about 12%. Unless noted, the call rests on the fitted dose curve; in most records, active means well fitted curve in the direction sought with a large enough effect; inconclusive means small, poorly fitted or top-dose-only effect, or another doubt; inactive means no such curve, though single readings can be large; an effect the other way counts as inactive or inconclusive. Unless noted, on the % scale 0 is the no-effect control and ±100 the full control effect; potency means the concentration at half of the fitted maximal effect.
SMILES,ALDH1A1 block,PLK1 PBD inh,VP16 counter,Sfp inh,RORgamma inh
O=C(CN1CCN(c2ncc(C(F)(F)F)cc2Cl)CC1)N1CCN(c2ncc(C(F)(F)F)cc2Cl)CC1,3.98µM*,-6.5%,-10.7%,12.6%,-1.1%
CCOc1cc(NC(=S)NCc2ccco2)c(OCC)cc1NC(=O)CC(C)C,5.9%,-4.4%,-16.1%,12.9%,u
Oc1oc(-c2ccc(Br)cc2)nc1C=Nc1ccc(Br)cn1,-15.5%,-3.8%,-6.6%,21.9%,13.1%
Nc1ncnc2c1ncn2[C@H]1O[C@@H](C(=O)O)[C@@H](O)[C@H]1O,7.2%[13.5 µM],x,x,x,x
OCCCCNCc1ccc(OCc2ccc(Cl)cc2Cl)cc1,6.5%,2.3%,-15.0%,u,u
CC1=NN(c2ccc(Cl)cc2)C(=O)C1,0.631µM*,1.6%,u,15.9%,-1.5%
CCC(=O)NCCc1nc2ccccc2n1Cc1ccc(C)cc1,3.8%,-0.9%,-5.6%,13.6%,1.3%
COc1cccc(-c2nccc(NCc3cccc(C)c3)n2)c1,15.0%,x,-22.6%,-12.9%,8.6%
Cc1ccc(NC(=S)NNC(=O)Nc2ccccc2)cc1,2.24µM*,-20.2%,-11.8%,u,u
COc1ccc(S(=O)(=O)/N=C2/NC(=O)/C(=C\c3cc(OC)c(OC)cc3[N+](=O)[O-])S2)cc1,u,-27.1%,-6.0%,20.2%,-8.5%
CCN(Cc1nc2ccccc2c(=O)[nH]1)C(=O)COc1ccccc1-c1ccccc1,x,-3.0%,x,x,x
FC(F)(F)c1ccc(Cl)c(-n2c(-c3cc(-c4ccco4)[nH]n3)n[nH]c2=S)c1,x,-21.2%,-12.0%,-18.4%,u
CCc1ccc(/C=C/C(=O)c2cc(Br)ccc(=O)c2O)cc1,u,21.2µM*,u,14.1µM*,u
CCN(/C=N/c1sc2c(c1C#N)CCCCC2)CC,u,-3.9%,u,-10.5%,-23.1%
C(=C\c1ccco1)/C=N/n1cnnc1,3.16µM*,-4.6%,-8.3%,u,13.3%
Cc1noc(C)c1-c1nc(N2CCNCC2)c2ccccc2n1,5.6%,x,-2.4%,11.8%,-28.5%
COCCCNC(=O)/C(C#N)=C1\N=C(NC(=O)c2cccs2)c2ccccc21,3.98µM*,-2.4%,0.8%,3.0%,-3.0%
COc1ccccc1NC(=S)N1CCN(c2cccc(C)c2C)CC1,x,1.3%,11.2µM*,4.2%,11.2µM*
CCn1c(SCC(=O)c2ccc(C)cc2)nnc1-c1ccoc1C,u,-6.5%,15.8µM*,79.4µM*,u
COc1cc2[nH]c(=S)n(CCCN3CCOCC3)c(=O)c2cc1OC,-3.3%,-5.1%,-8.8%,u,u
O=C(NCc1ccco1)c1cccn2c(=O)c3cc4ccccc4cc3nc12,4.4%,x,11.2µM*,u,u
Cc1nn(C)cc1C(C)NC(=O)c1cc(COc2ccc(F)c(F)c2)on1 (stereo not given),x,-3.8%,2.7%,7.4%,26.1%
N#Cc1c(NC(=S)NC(=O)C2CCCC2)sc2c1CCCCC2,10µM*,-21.6%,-20.3%,u,-36.6%
Cc1cccc(OCCCCc2c(C)n[nH]c2C)c1C,-6.6%,-0.4%,u,11.5%,14.1µM*
CC(Oc1ccc(O)cc1)(P(=O)(O)O)P(=O)(O)O,0.5%,x,5.0%,-7.7%,-6.1%
SMILES,ALDH1A1 block,PLK1 PBD inh,VP16 counter,Sfp inh,RORgamma inh
Cc1cc(C)cc(Oc2ccccc2CO)c1,1.0%,x,-15.1%[10 µM],9.1%,-15.9%
CN1CC=C2C(C#N)=C(N)C(C#N)(C#N)C(c3ccsc3)C2C1 (stereo not given),u,u,0.7%,2.1%,-32.1%
CNC(=S)N/N=C/c1cccc(OCc2ccccc2F)c1,12.0%,4.5%,4.47µM*,2.3%,2.24µM*
O=[N+]([O-])c1ccccc1C(O)Cc1ccccn1 (stereo not given),x,-7.6%,x,x,x
OC(c1cccnc1)c1nc(-c2cccc(F)c2)cs1 (stereo not given),x,1.9%,x,x,x
Cc1cc(Cl)ccc1OC(C)C(=O)Nc1ccc(S(=O)(=O)Nc2cnc3ccccc3n2)cc1 (stereo not given),-11.5%,21.2µM*,-8.3%,6.7%,u
CC(C)N(C(=S)NCc1ccccc1)C(C)C,0.4%,u,11.2µM*,-9.4%,7.08µM*
CC/C(=N\Nc1ccc([N+](=O)[O-])cc1)c1ccccc1,u,16.8µM*,-3.4%,-15.3%,-0.8%
O=C(O)/C(=C\c1ccccc1OC(F)F)c1ccc(-c2ccccc2)cc1,x,u,5.8%,9.2%,5.9%
COc1ccc([C@@H](Nc2ncccn2)c2cc3c(cc2O)OCO3)cc1,-12.2%[13.5 µM],x,x,x,x
COc1ccc(NC(=O)c2c(NC(=O)CCC(=O)O)sc3c2CCCCC3)cc1,-5.1%,-7.3%,-4.7%,-27.6%,11.2%
CC(/C=C/c1ccc2c(c1)OCO2)=N\NC(=O)c1ccccc1,9.0%,-1.9%,15.8µM*,4.0%,5.62µM*
CCc1nnc(NC(=O)CSc2nccn2-c2cccc(C)c2C)s1,15.8µM*,-6.4%,17.8µM*,u,2.82µM*
CCOc1cc(NC(=O)c2ccccn2)c(OCC)cc1NC(=O)c1ccccc1,0.4%,-4.3%,-2.8%,5.3%,2.4%
Cn1cc(/C=N/NC(=O)COc2ccccc2[N+](=O)[O-])c2ccccc21,-19.4%,-7.8%,12.6µM*,35.5µM*,u
COc1cc(/C=N/NC(=O)C2CC(=O)N(c3ccc(C)cc3)C2)cc(OC)c1OC (stereo not given),x,4.0%,-4.0%,9.6%,5.5%
CC1(C)CC(=O)C(=Cc2cn(CCC#N)nc2-c2ccc(F)cc2)C(=O)C1,-1.2%,3.36µM*,-9.8%,56.2µM*,18.8%
Cc1cccc(N2C(=O)CC(N3CCN(c4ccccc4)CC3)C2=O)c1 (stereo not given),u,-13.1%,1.9%,3.4%,-14.1%
O=C(CCN1C(=O)C2C3C=CC(C3)C2C1=O)Nc1ccccc1 (stereo not given),-5.8%,-7.5%,-5.0%,30.2%,1.9%
c1ccc(Nc2ncnc3sc4c(c23)CCC4)cc1,2.6%,-2.1%,7.5%,14.9%,-3.4%
COc1ccc(C)cc1NC(=O)CSc1nnc(COc2ccccc2)n1Cc1ccco1,-11.9%,-14.6%,u,79.4µM*,-108.5%
CCOc1ccccc1C(=O)N(Cc1ccco1)C1CCS(=O)(=O)C1 (stereo not given),18.6%,-8.3%,9.2%,50.1µM*,9.8%
C=CCn1c(SCC(=O)NCCC2=CCCCC2)nc2ccc(Cl)cc2c1=O,-0.3%,10.6µM*,-2.8%,21.5%,1.9%
CC(C)COP(=O)(c1ccc(N(C)C)cc1)C(O)c1ccccn1 (stereo not given),u,-2.1%,1.0%,79.4µM*,-2.8%
